{"source": "the supplement of paper PMC6555819"}
{"tested_on": "VDR:RXRa (NR concentration 270 nM, RXRa partner concentration 90 nM)", "assay": "PBM binding z-score (relative to random genomic background probes); higher = stronger binding; sequences stand for … in GC…GCGATTGACAGCGTAGAATGAAGG", "description": "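Protein-binding microarray (Agilent 4x180K custom design, double-stranded 60-nt probes: 5' GC cap, 34-nt variable region, 24-nt constant primer region; full probe sequence given). Purified or IVT nuclear receptor:RXRα heterodimers (3:1 NR:RXRα, mostly 270:90 nM) or homodimers were incubated for 1 h in PBS with 2% milk and no ligand, then detected with Alexa488 antibodies. Fluorescence from o1-orientation probes (~5 replicates averaged) was converted to z-scores against 500 random hg19 background probes. Variable regions are seed direct-repeat (DR0–DR5) sites, all their single-nucleotide variants and half-site ablations.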"}
{"sequence": "TCTGCTAGCTCAACGATGGTCAGCTAATCTGCTA", "PBM binding z-score": -0.662}
{"sequence": "AGAATGAGGTTATTAAGATCAAGGAATTGCGGTC", "PBM binding z-score": 3.11}
{"sequence": "CGTGCAAGGTCAATGCTAGGTCAGTGAAAGCATT", "PBM binding z-score": 5.24}
{"sequence": "AATACAGGGTCATCGTAGGCCAAAGTACGCACAG", "PBM binding z-score": 5.62}
{"sequence": "CCTACTTGGCCAAAGGTCATTGATTCCAATGCTC", "PBM binding z-score": 4.62}
{"sequence": "CCTCGGAGGACAGAAGGTCAGAGTTGTCCGCTTT", "PBM binding z-score": 1.12}
{"sequence": "TGGCAAAGTTCAAAGGTAACGTAAGTATCCACAC", "PBM binding z-score": 5.01}
{"sequence": "TAGCCTAGGTCATTCAAGGGCCAGTATAGAAAGC", "PBM binding z-score": 2.89}
{"sequence": "ATATGTAGGTTACATCCGGGTCATGCAGGCTATG", "PBM binding z-score": 3.8}
{"sequence": "CAAACTAGTTCACAGAGGTCAAAGTCCGTGCGTA", "PBM binding z-score": 7.47}
{"sequence": "TCTTGTAGATCAGCAGGTGAAGAAAGCTGGCCAA", "PBM binding z-score": 0.208}
{"sequence": "TCATATAGGTAAAGGTGAAAGACGAACGATATGA", "PBM binding z-score": 0.914}
{"sequence": "ATATGTAGGTTATCGGGGCATTCAGTTTGCGCAT", "PBM binding z-score": 2.27}
{"sequence": "TCATATAGGTAAAAGGTGAAAGCCGGTGTGGTAA", "PBM binding z-score": 1.62}
{"sequence": "CCTTACGGGTCAAGGTTATGGCACGGGTGGTACG", "PBM binding z-score": 3.53}
{"sequence": "ATCTCTAGGTAATGTTCAGTGAAAGATCGATAGA", "PBM binding z-score": 0.188}
{"sequence": "TTTTGTAGATCAGCAGGTTAAGAAAGCTGGCCAA", "PBM binding z-score": 0.0929}
{"sequence": "ACTATTGGTTGACTTAGGGCAACCGATACGACGC", "PBM binding z-score": 0.175}
{"sequence": "GGAACGAGGGCAGGTTGATAGCAGAGTTTGATGG", "PBM binding z-score": 0.111}
{"sequence": "TCTTGTAGATCAGCAGGTTACGAAAGCTGGCCAA", "PBM binding z-score": -0.0746}
{"sequence": "TATACAGGGTCGAAGGCCAGAGTACGAATGTCGA", "PBM binding z-score": 1.56}
{"sequence": "ATCTCTAGGTAAAGATAGTTCATTGAATGCAAAT", "PBM binding z-score": 2.07}
{"sequence": "CGAACTAGGTCAGAACAGGCCAGTGAAGGATGAT", "PBM binding z-score": 0.281}
{"sequence": "TCTCGGAGGCCACGAAGGTCAGAGCTTTCCAGAG", "PBM binding z-score": 3.69}
{"sequence": "CAAATTAGGTCACAGAGGTCAAAGTCCGTGCGTA", "PBM binding z-score": 8.12}
{"sequence": "CCGACTGGGGCATAAGGTTACCAGAAGCCAGCCC", "PBM binding z-score": 0.214}
{"sequence": "CGTCAAAGTTGAACTAAGGTAACGTAAAGCACGC", "PBM binding z-score": 1.43}
{"sequence": "TCGAGTATGTTACCAATGGGGCATTCAGCTTTCT", "PBM binding z-score": -0.0704}
{"sequence": "ATATGTAGGTTATCGGGTCATCCAGTTTGCGCAT", "PBM binding z-score": 5.43}
{"sequence": "AGTCAAAGTTCAGGACGCGGTAACGTAAAGCACG", "PBM binding z-score": 2.37}
{"sequence": "ACTTACGGGTCAGCGAGGTTATAGCACGCGTATA", "PBM binding z-score": 6.97}
{"sequence": "TAGCCTAGGTCATGGGGGCCAGTATAGTGTCGGC", "PBM binding z-score": 5.43}
{"sequence": "GCTAGCAGGCCATTTGTGTCACTCAATGACGGGC", "PBM binding z-score": -0.481}
{"sequence": "ATATGTAGGTTAAGGGTCCTTCAGGTTGGTTCGC", "PBM binding z-score": 1.67}
{"sequence": "TCTGCTAGGTCAGTTGGTCAGCTCACGAGCTGCC", "PBM binding z-score": 0.484}
{"sequence": "CGTCACAGTTCAAGGTAACGTAACAGAAAGCAGC", "PBM binding z-score": 1.61}
{"sequence": "CCTCGGAGGACAACACGAGGTCAGAGCTGCCAGA", "PBM binding z-score": 2.72}
{"sequence": "CCTTACGGGTCAAGAGGTTATAGCACGACGAGCG", "PBM binding z-score": 4.09}
{"sequence": "CCTACTGGGCCATTCAAAGGTCATTGATCATATG", "PBM binding z-score": 3.96}
{"sequence": "ATCGAAAGGTCGTGAGGTCAGTATACAGAAAGGC", "PBM binding z-score": 5.51}
